Pf growth 48h: P. falciparum growth inhibition at 48 hours (one generation). P. falciparum luciferase growth in erythrocytes, 48 h. hit rate 5.9% among 310,000. Potency, µM (doses to about 28.7 µM), for inactives: at the top dose activity change, negative = inhibition, usual class: inhibitors; further: on the % scale 0 is the no-effect control and ±100 the full control effect
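Luminescence readout; reporter = integrated firefly luciferase in P. falciparum. RBC culture at 2% hematocrit, 0.1% parasitemia final, 37 C/5% CO2; decreased signal taken as growth inhibition.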
Pf growth 96h: P. falciparum growth inhibition at 96 hour, primary screen for plastid delayed-death inhibitors; P. falciparum luciferase reporter growth, 96 h; AID 504834; hit rate 6.9% among 320,000; Potency, µM (titrated, usually from 28.7 µM), inactives show at the top dose activity change, negative = inhibition, hits mostly inhibitors; further: on the % scale 0 is the no-effect control and ±100 the full control effect
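P. falciparum expressing integrated firefly luciferase, in erythrocytes at 2% hematocrit, 0.05% parasitemia, incubated with compounds 96 h at 37 C, 5% CO2. Growth inhibition read as loss of luminescence; two-generation exposure targets delayed-death apicoplast inhibitors.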
AMA1 RON2 block: AMA1-RON2 (P. falciparum) interaction inhibition | AlphaScreen AMA1-biotinylated RON2 peptide binding | Potency, µM (series often up to 58.2 µM), for the others: at the top dose activity change, negative = inhibition, usual class: inhibitors | hit rate 0.2% among 360,000 | AID 720542;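 further: 0% = vehicle wells and -100% = peptide control; nearly all actives have a fitted effect of over 45% in size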
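AMA1 (3D7) with his tag at 25 nM final met compounds first, then biotinylated RON2 peptide at 25 nM; detection used donor plus acceptor beads, 10 µg/mL apiece, read by AlphaScreen after 30 min at room temperature.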
SARS PLpro yeast: SARS-CoV PLP inhibition in yeast | S. cerevisiae expressing SARS-CoV PLpro, growth rescue | Potency, µM (doses to about 32.9 µM), for inactives: top-dose activity, positive = growth rescue, most hits filed as activators | hit rate 0.19% among 330,000 | AID 485353; calls by dose curve; further: 0% is about no effect; nearly all actives have a fitted effect of over 55% in size
Numbers without * were called inactive; i = inactive; ? = inconclusive; / = no result given; [ ] = remark or other dose. The list is not random: actives were taken first. Their share in the collection is about 9.4%. Unless noted, the call rests on the fitted dose curve; in most records, active means well fitted curve in the direction sought with a large enough effect; inconclusive means small, poorly fitted or top-dose-only effect, or another doubt; inactive means no such curve, though single readings can be large; an effect the other way counts as inactive or inconclusive. Potency means the concentration at half of the fitted maximal effect.

SMILES | Pf growth 48h | Pf growth 96h | AMA1 RON2 block | SARS PLpro yeast
Cc1ccc(S(=O)(=O)N2C[C@@H]3CCCC[C@@H]3[C@@H](C)[C@H]2CC(=O)c2ccccc2)cc1 | / | / | -1.5% | 4.1%
COC(=O)[C@@]1(Cc2ccc(F)cc2)[C@H]2c3cc(C(=O)N(C)C)n(Cc4ccc(OC)c(OC)c4)c3C[C@H]2CN1C(=O)c1ccccc1 | ? | 5.22µM* | -18.9% | 5.7%
CCC1(CC)N([O-])C(C)=C(c2ccccc2)[N+]1=O | 0.6% | 42.5% | 9.2% | -0.2%
O=C(CCCn1c(=O)[nH]c2ccsc2c1=O)NCc1cccs1 | 19.8% | 43.3% | -1.9% | 5.0%
CSc1nc2[nH]c(=O)[nH]c2c(=O)[nH]1 | / | / | -23.7% | /
COC(=O)C1CCN(C(=O)c2sc3nc(-c4ccccc4)cn3c2C)CC1 | / | 78.3% | -11.0% | -4.1%
Cn1c(=O)c2nc(Cl)c(-c3ccccc3)nc2n(C)c1=O | 4.15µM* | ? | 7.2% | -4.2%
COc1ccc(-n2nc(C(=O)NCC(=O)NCC3COc4ccccc4O3)c3ccccc3c2=O)cc1OC (stereo unspecified) | ? | ? | -2.1% | 2.0%
CCn1ccnc1CN(C)Cc1cn(-c2ccc(C)cc2)nc1-c1cccc(C)c1 | 6.57µM* | ? | 16.6% | 0.0%
C[C@@H]1CN([C@@H](C)CO)C(=O)CCCn2cc(nn2)CO[C@H]1CN(C)C(=O)Oc1ccc2ccccc2c1 | / | / | -7.8% | /
Nc1nc(CN2CCCCCC2)nc(Nc2ccccc2)n1 | 3.6% | ? | -0.9% | 0.7%
COc1ccc(CNC(=O)CCNC(=O)c2ccco2)cc1OC | 33.9% | 0.7% | -1.8% | -0.3%
COc1ccc(S(=O)(=O)NCc2nc3nc(C)cc(C)n3n2)cc1OC | 13.0% | 5.22µM* | -0.3% | -2.2%
COc1ccc(C2c3[nH]c4ccccc4c3C[C@H]3C(=O)N(C)CC(=O)N23)cc1OC (stereo partly specified) | ? | ? | 0.0% | 1.4%
Cc1cc(N2CCCC2)ccc1NC(=O)COc1ccccc1 | 14.7µM* | ? | -15.7% | 5.6%
CCCSc1nsc(NC(=O)CCC)n1 | i | 3.7µM* | -4.6% | -2.4%
CCc1noc(C)c1C(=O)N1CCCC(CCC(=O)NCc2cccc(OC)c2)C1 (stereo unspecified) | -5.6% | 4.2% | 2.7% | -0.1%
COc1cc(C(=O)Nc2ccc(O)cc2)ccc1OC(C)=O | 35.4% | / | 14.0% | -3.3%
COc1ccc(CCN2C(=O)C3C4CCC(C4=C(C)C)C3C2=O)cc1OC (stereo unspecified) | -18.3% | ? | -9.0%[2.32 µM] | 14.4%
c1ccc(-c2nc(N3CCCCCC3)nc(-n3ccnc3)n2)cc1 | ? | 31.5% | -30.7% | -8.5%
CCC1c2ccc(C)n2CCN1C(=O)Nc1ccccc1C(=O)OC (stereo unspecified) | 5.22µM* | 145.8% | 24.1% | -4.7%
COc1ccc(NC(=O)C2CCC2)cc1S(=O)(=O)N1CCOCC1 | -15.6% | ? | -1.7% | -3.7%
CCn1c(NC(=O)Nc2cccc(C)c2C)cc2sccc21 | / | 13.1µM* | -10.6% | 4.5%
COC(=O)c1ccc(NC(=O)C(=O)N2CCN(C(=S)Nc3ccc(OC)cc3)CC2)cc1 | ? | ? | 7.5% | -4.5%
Fc1cccc(-c2cc3nc4c(c(N5CCC6(CC5)OCCO6)n3n2)CCCC4)c1 | 9.28µM* | 13.7% | 2.2% | 2.6%
SMILES | Pf growth 48h | Pf growth 96h | AMA1 RON2 block | SARS PLpro yeast
CCOC(=O)N1CCc2c(sc3c2c(=O)n(-c2ccc(CC)cc2)c(=O)n3CC(=O)NCC2CCCO2)C1 (stereo unspecified) | 5.22µM* | ? | 3.1% | -0.4%
N#Cc1ccc(-c2cccnc2)nc1SCc1ccc(Cl)c(Cl)c1 | 9.28µM* | ? | 3.5% | ?
Cc1cc2ncn(CCOc3ccccc3C#N)c2cc1C | ? | 13.1µM* | 5.2% | -1.6%
COc1cc(/C=C(\C#N)C(=O)Nc2cccc3ncccc23)ccc1O | -0.4% | 16.2% | / | -0.5%
CCCCOc1ccc(-c2nc(=S)[nH][nH]2)cc1 | / | 11.7µM* | 74.3% | 12.4%
O=C(CCCCCn1c(=S)[nH]c2cc3c(cc2c1=O)OCO3)N1CCN(Cc2ccccc2)CC1 | 11.7µM* | -1.1% | 73.3% | -1.6%
c1cc2c(c(NC3=NCCN3)c1)CCCC2 | ? | 10.7µM* | / | /
CCOC(=O)c1csc(NC(=O)c2cccs2)n1 | 108.9% | 67.0% | -2.1% | -22.1%
COC(=O)c1c(NC(=O)CN2CCC3(O)CCCCC3C2c2cc(OC)ccc2OC)sc(C)c1C (stereo unspecified) | ? | 10.4µM* | -29.4% | -36.3%
COc1ccc(CNC(=O)CCS(=O)(=O)c2ccc3c(c2)CCN3C(C)=O)cc1 | 13.9% | -21.5% | -1.9% | 7.3%
CC(=O)c1ccc(S(=O)(=O)N(CCCO)Cc2cc3cc(C)ccc3[nH]c2=O)cc1 | 0.1% | ? | -8.5% | -1.7%
COc1ccc(C(CC(=O)O)NS(=O)(=O)c2ccc(C)cc2)cc1OC (stereo unspecified) | 23.0% | ? | 10.2% | 2.0%
CC(=O)Nc1ccc(OC(=O)c2cc3cc(Br)ccc3oc2=O)cc1 | 4.4% | 4.15µM* | 3.1% | 8.1%
Oc1ccc(C=NNC(=S)Nc2ccc(F)cc2)c(O)c1 | / | / | -0.9% | /
CC(CN1CCN(CC(C)C(=O)c2ccccc2)CC1)C(=O)c1ccccc1 (stereo unspecified) | / | / | -0.3% | /
N#C/C(=C/c1cn(-c2ccccc2)nc1-c1cccc(OCc2ccc(F)cc2)c1)C(=O)NCCCn1ccnc1 | 3.7µM* | 2.08µM* | 8.6% | -38.1%
NC(=O)C1CCN(CC(=O)Nc2cccc(C(=O)Nc3cccc(C(F)(F)F)c3)c2)CC1 | 1.17µM* | ? | -9.8% | -1.3%
CC(C)CCNC(=O)C(c1ccncc1)N(C(=O)Cn1nnc(-c2ccc(F)cc2)n1)c1ccccc1F (stereo unspecified) | ? | 6.57µM* | -16.1% | -0.2%
Cc1ccc(Cl)cc1N=C(N)N=C(N)N | ? | ? | 25.0% | 1.3%
CCC(=O)N(Cc1cc2cc(C)c(C)cc2[nH]c1=O)C1CCCCC1 | ? | 52.4% | 4.1% | -9.3%
O=C(O)C(F)=C1c2ccccc2-c2ccccc21 | / | / | 0.7% | /
CCOC(=O)c1c(-c2ccc(OC)cc2)csc1NC(=O)CCN1CCOCC1 | 11.7µM* | 5.86µM* | ? | 0.4%
COc1ccccc1-c1sc2cc3c(cc2c1C#CCO)OCO3 | ? | ? | -0.5% | 0.7%
COc1ccccc1Oc1c(C)oc2c(CN3CCN(CCO)CC3)c(O)ccc2c1=O | 22.2% | -5.2% | 7.5% | 4.1%
CCCCOc1nc2ccccc2nc1C(C#N)C(=O)NC1CCCCC1 (stereo unspecified) | 12.1% | 1.47µM* | 16.2% | 1.7%
CSc1cccc(NC(=S)N(CCCN2CCC(C)CC2)Cc2cccs2)c1 | ? | ? | -13.4% | -0.1%

Assay outcomes deposited in PubChem BioAssay by National Center for Advancing Translational Sciences (NCATS).
